This passage reports outcome and AC50 results from PubChem BioAssay (EPA / NIEHS).

Inconclusive results are not listed. Activity calls are given as the source filed them. The calls were made as follows: active = hit-call score of the fitted dose curve at least 0.9, where 1 is the maximum; inconclusive = response in the unintended direction; inactive = score below 0.9.

Chain of human Dopamine Transporter (DAT), SLC6A3 (gene 6531) (Q01959 whole entry, looked up): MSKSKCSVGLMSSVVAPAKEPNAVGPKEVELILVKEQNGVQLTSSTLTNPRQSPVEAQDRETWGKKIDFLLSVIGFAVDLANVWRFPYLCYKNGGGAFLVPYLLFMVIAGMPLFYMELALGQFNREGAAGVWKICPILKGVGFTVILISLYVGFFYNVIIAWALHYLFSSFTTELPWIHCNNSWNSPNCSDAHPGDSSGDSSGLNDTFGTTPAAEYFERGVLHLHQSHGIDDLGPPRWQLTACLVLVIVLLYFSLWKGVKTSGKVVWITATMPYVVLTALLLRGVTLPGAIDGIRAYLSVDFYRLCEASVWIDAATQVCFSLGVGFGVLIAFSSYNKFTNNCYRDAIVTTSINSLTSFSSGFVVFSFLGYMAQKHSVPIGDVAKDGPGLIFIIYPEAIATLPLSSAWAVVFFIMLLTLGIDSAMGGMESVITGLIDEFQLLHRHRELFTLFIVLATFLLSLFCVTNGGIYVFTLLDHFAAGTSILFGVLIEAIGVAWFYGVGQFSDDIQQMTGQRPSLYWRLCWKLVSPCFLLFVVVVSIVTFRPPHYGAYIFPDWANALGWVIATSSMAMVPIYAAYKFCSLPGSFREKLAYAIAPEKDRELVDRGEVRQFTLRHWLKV
Chain of rat Serotonin Transporter (SERT), Slc6a4 (gene 25553) (P31652 whole entry, looked up): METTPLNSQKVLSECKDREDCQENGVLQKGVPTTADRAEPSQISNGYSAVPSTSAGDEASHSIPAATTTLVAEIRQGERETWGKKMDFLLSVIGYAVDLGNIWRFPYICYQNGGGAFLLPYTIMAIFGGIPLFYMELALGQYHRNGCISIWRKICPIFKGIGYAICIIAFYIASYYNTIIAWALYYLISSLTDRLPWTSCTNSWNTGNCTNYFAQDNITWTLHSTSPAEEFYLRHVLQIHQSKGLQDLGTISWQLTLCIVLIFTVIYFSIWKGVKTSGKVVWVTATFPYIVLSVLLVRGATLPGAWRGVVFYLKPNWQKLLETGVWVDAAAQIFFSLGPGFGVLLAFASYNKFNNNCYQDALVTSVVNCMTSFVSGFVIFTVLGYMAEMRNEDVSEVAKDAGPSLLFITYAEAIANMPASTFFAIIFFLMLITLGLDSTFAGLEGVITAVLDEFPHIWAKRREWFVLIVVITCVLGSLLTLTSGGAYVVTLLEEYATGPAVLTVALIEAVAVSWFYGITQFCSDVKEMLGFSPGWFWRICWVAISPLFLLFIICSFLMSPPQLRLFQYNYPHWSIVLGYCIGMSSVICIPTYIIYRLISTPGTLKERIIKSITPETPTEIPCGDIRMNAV
Chain of human Serotonin Transporter (SERT), SLC6A4 (gene 6532) (P31645 whole entry, looked up): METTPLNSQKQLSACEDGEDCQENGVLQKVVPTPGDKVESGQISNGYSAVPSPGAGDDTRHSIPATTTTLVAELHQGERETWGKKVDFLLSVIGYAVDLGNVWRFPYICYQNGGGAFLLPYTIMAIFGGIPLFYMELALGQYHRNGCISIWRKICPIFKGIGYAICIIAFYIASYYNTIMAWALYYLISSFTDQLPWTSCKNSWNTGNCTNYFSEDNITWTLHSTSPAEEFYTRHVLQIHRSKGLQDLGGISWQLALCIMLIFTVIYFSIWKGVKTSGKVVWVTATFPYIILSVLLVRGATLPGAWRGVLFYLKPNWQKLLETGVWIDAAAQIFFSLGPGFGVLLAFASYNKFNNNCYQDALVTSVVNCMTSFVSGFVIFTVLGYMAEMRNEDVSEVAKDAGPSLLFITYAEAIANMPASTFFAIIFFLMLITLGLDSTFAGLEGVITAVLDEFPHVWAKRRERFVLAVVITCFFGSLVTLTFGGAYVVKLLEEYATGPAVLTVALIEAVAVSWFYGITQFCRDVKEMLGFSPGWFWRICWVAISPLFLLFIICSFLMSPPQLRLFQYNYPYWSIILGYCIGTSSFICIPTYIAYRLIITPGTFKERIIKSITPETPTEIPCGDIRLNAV
Chain of Peroxisome proliferator-activated receptor gamma (Homo sapiens) (P37231 whole entry, looked up): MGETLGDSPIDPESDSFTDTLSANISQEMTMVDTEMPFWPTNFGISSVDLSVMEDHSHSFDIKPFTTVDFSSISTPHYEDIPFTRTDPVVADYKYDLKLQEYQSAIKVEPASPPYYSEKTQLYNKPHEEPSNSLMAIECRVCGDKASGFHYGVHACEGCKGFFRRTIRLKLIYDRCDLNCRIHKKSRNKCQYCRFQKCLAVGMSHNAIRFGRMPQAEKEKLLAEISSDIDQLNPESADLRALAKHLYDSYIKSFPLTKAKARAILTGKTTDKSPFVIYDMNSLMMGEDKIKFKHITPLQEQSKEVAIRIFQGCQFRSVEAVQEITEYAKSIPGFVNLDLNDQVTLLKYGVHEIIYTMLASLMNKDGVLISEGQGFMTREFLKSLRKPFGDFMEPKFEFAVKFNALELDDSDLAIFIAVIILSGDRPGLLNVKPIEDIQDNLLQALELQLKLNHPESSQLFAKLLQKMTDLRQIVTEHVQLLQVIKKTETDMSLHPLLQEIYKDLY

The target of the first assay is Peroxisome proliferator-activated receptor gamma (Homo sapiens) (UniProt P37231). The assay is described as follows: NVS_NR_hPPARg: NovaScreen (NVS) Nuclear Receptor Binding Assay for human Peroxisome Proliferator-activated Receptor gamma (PPARg) (AID 2283370). A digest of the protocol:
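Fluorescence polarization readout of ligand binding to extracted human PPARg, measured at 2 h. Duplicate single-point screen at 25 uM, then concentration-series retesting; activity defined as signal loss versus DMSO.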
For `CCc1cccc(C)c1N(C(=O)CCl)C(C)COC` (stereo not drawn), the result was inactive.

In the case of `CCOP(=S)(OCC)Oc1ccc([N+](=O)[O-])cc1`, the result was inactive.

What is called AC50 is the concentration giving half of the maximal activity seen. For `CCc1cccc(CC)c1N(COC)C(=O)CCl`, the AC50 is 21.2 µM (active).

As to `CCOC(=O)CC(SP(=O)(OC)OC)C(=O)OCC` (stereo not drawn), the compound was classed as inactive.

Regarding `CCOP(=O)(NC(C)C)Oc1ccc(SC)c(C)c1` (stereo not drawn), the compound was called inactive.

On to `CCOP(=S)(OCC)SCCSCC`, for which the compound was called inactive.

As for `Nc1c(Cl)cc([N+](=O)[O-])cc1Cl`, the call was inactive.

Consider `CCCCOC(=O)c1ccccc1C(=O)O`, for which the compound was called inactive.

Regarding `CNc1cnn(-c2cccc(C(F)(F)F)c2)c(=O)c1Cl`, the result was inactive.

As to `CCCCN(CC)c1c([N+](=O)[O-])cc(C(F)(F)F)cc1[N+](=O)[O-]`, the compound was classed as inactive.

Another assay addresses human Serotonin Transporter (SERT), SLC6A4 (gene 6532) (UniProt P31645). The assay is described as follows: NVS_TR_hSERT: NovaScreen (NVS) Transporter Assay for human Serotonin Transporter (SERT) (AID 2283372). A digest of the protocol: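 Radioligand binding to native SERT in human platelet membranes, read by filter-based scintillation counting 1 h after dosing. Primary screen in duplicate at 25 uM; actives followed up in concentration series; loss of signal versus DMSO baseline.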
On to `CCOP(=S)(OCC)Oc1ccc([N+](=O)[O-])cc1`, for which the AC50 was 7.25 µM (active).

For the compound `Nc1c(Cl)cc([N+](=O)[O-])cc1Cl`, the outcome was inactive.

Regarding `COc1ccc(C(=CC(=O)N2CCOCC2)c2ccc(Cl)cc2)cc1OC`, the compound was called inactive.

The next assay has as its target human Dopamine Transporter (DAT), SLC6A3 (gene 6531) (UniProt Q01959). The assay is described as follows: NVS_TR_hDAT: NovaScreen (NVS) Transporter Assay for human Dopamine Transporter (DAT) (AID 2283374).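 Also: activity means loss of bound radioligand signal relative to DMSO.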 A digest of the protocol: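 Cell-free radioligand displacement binding at human DAT, 1 h after dosing, with filtration and scintillation counting. Primary screen in duplicate at 25 uM, actives then in concentration series. Loss of bound signal versus DMSO scored.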
For the compound `CC(C)N(C(=O)SCC(Cl)=C(Cl)Cl)C(C)C`, the AC50 was 7.84 µM (active).

For the compound `Nc1c(Cl)cc([N+](=O)[O-])cc1Cl`, the AC50 was 25 µM (active).

For the compound `CC(C1CC1)C(O)(Cn1cncn1)c1ccc(Cl)cc1` (stereo not drawn), the AC50 is 0.175 µM (active).

With `CCCCOC(=O)c1ccccc1C(=O)O`, the concentration at half-maximal activity (AC50) was 8.41 µM (active).

On to `CCCCOC(=O)[C@@H](C)Oc1ccc(Oc2ccc(C#N)cc2F)cc1`, for which the compound was classed as inactive.

With `CSc1nnc(C(C)(C)C)c(=O)n1N`, the compound was called inactive.

The next assay concerns the target rat Serotonin Transporter (SERT), Slc6a4 (gene 25553) (UniProt P31652). The assay is described as follows: NVS_TR_rSERT: NovaScreen (NVS) Transporter Assay for rat Serotonin Transporter (SERT) (AID 2283375). A digest of the protocol:
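Radioligand binding with competitive displacement on rat forebrain membrane preparations, counted by filtration and scintillation after 1 h. Primary single-point duplicates at 25 uM; active chemicals followed up in concentration-response. DMSO served as baseline.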
With `CC(C)N(C(=O)SCC(Cl)=C(Cl)Cl)C(C)C`, the result was inactive.

Consider `CCOP(=S)(OCC)Oc1ccc([N+](=O)[O-])cc1`, for which the AC50 was 8.93 µM (active).

On to `Nc1c(Cl)cc([N+](=O)[O-])cc1Cl`, for which the AC50 was 3.3 µM (active).

For `COc1ccc(C(=CC(=O)N2CCOCC2)c2ccc(Cl)cc2)cc1OC`, the call was inactive.
